TLR9-MyD88 inh: blocks human TLR9 binding to MyD88; CHO BLA complementation TLR9-MyD88, CCF4 FRET ratio; inhibition, % at 4.98 µM; 340,000 compounds, 0.21% hits; AID 504734;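 active = inhibition above the mean over all tested compounds plus 3 SD, cut at about 21% in these data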;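 note: 0% = DMSO only wells and 100% = clavulanate BLA inhibitor control wells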
TLR4 MyD88 comp: blocks binding of human TLR4 to MyD88; HeLa CL3-4 TLR4/MyD88 BLA complementation, FRET ratio; 200,000 compounds, 0.18% hits; O00206+Q99836; inhibition, % at 8.4 µM; in the data active = inhibition above about 25%;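 note: 0% = vehicle and 100% = reference inhibitor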
Exocytosis inh: lytic granule exocytosis inhibition; TALL-104 LAMP-1 surface exposure, flow cytometry; cells stimulated with thapsigargin and PMA; inhibition, % at 10 µM; 360,000 compounds, 0.66% hits;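 active = inhibition above about 55%, limit read from the data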
B2AR ag: agonists of human beta-2 adrenergic receptor inducing internalization; AID 504454; P07550; Am2.2-beta2AR cells, FAP receptor internalization, flow cytometry; 340,000 compounds, 0.43% hits; response, % (test concentration not listed);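 active = response above a set limit, near 3 SD of response in nonfluorescent compounds, cut at about 42% in these data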
NOD2 RIPK2 PPI: blocks binding of human NOD2 to RIPK2; AID 624267; CHO BLA complementation NOD2-RIPK2, CCF4 ratio; 360,000 compounds, 0.38% hits; inhibition, % at 4.98 µM; in the data active = inhibition above about 21%;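 note: 0% = vehicle only and 100% = reference blocker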
Target sequence (O43353 whole entry, looked up): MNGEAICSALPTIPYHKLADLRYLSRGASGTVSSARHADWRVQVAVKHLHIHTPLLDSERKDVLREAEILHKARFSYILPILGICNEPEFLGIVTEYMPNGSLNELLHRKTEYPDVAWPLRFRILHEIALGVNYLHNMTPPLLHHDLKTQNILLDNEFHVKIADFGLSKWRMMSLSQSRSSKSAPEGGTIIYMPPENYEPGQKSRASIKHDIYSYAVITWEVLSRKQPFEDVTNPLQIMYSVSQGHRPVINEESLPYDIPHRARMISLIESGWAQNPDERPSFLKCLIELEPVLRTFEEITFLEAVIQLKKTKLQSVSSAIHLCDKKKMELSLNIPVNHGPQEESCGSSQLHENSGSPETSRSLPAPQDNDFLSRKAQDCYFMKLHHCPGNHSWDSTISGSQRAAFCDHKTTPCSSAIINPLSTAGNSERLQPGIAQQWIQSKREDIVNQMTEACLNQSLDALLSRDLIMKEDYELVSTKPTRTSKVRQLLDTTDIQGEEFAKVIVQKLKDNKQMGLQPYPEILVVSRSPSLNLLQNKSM
ABHD5-PLIN5 inh: blocks binding of human ABHD5 to perilipin-5 | Q00G26+Q8WTS1 | Split G. princeps luciferase complementation, luminescence, 4 h | 360,000 compounds, 0.78% hits | inhibition, % at 4 µM;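 active = inhibition above the mean inhibition across every tested compound plus 3 SD, cut at about 22% in these data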;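 note: 0% = DMSO only wells and the 100% control is not disclosed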
TLR9-MyD88 cf: TLR9-MyD88 interaction inhibition, confirmation | shares compounds with TLR9-MyD88 inh | CHO TLR9/MyD88 BLA complementation, CCF4 FRET ratio | inhibition, % at 4.98 µM | 680 compounds, 51% hits | AID 540250;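 active = mean inhibition across three repeats above about 21% taken from the earlier screen, limit read from the data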;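 note: blue over green emission ratio reports constitutive TLR9 MyD88 association via BLA complementation; 0% = DMSO vehicle wells and 100% = clavulanate BLA inhibitor wells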
BLA counter-1: beta-lactamase reporter inhibition, counter-screen artifact. AID 540251. shares compounds with TLR9-MyD88 inh. CHO-BLA cells, CCF4 FRET ratio, BLA reporter. inhibition, % at 4.98 µM. 680 compounds, 7% hits;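 active = mean inhibition above a 50% cutoff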;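 note: counterscreen of TLR9-MyD88 hits on CMV-driven BLA in CHO-K1 cells; 0% = DMSO alone and 100% = clavulanate blocking BLA; higher means less blue over green ratio so more BLA blockade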
TLR9 CHO cytotox: CHO cell toxicity counter-screen for TLR9-MyD88 inhibitors; 680 compounds, 39% hits; TLR9-MyD88 CHO cells cytotoxicity, luminescence; inhibition, % at 4.98 µM; shares compounds with TLR9-MyD88 inh; AID 588336; in the data active = inhibition above about 11%
ABHD5-PLIN5 conf: ABHD5-PLIN5 interaction inhibition, confirmed; inhibition, % at 4 µM; shares compounds with ABHD5-PLIN5 inh; 2,200 compounds, 67% hits; biochemical ABHD5-PLIN5 interaction, luminescence; in the data active = inhibition above about 23%;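 note: 0% = DMSO vehicle wells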
HNF4 counter: HNF4 split-luciferase signal hit, counter-screen; shares compounds with ABHD5-PLIN5 inh; HNF4 dimerization, luminescence, biochemical; inhibition, % at 4 µM; 2,200 compounds, 77% hits; AID 651674;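 active = mean inhibition across replicate wells exceeding the computed hit threshold, cut at about 13% in these data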;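 note: light from luciferase halves that rejoin when HNF4 fusion proteins dimerize; 0% = DMSO only wells and the 100% control is not given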
NOD2-RIPK2 conf: confirmation of human NOD2-RIPK2 interaction inhibitors; shares compounds with NOD2 RIPK2 PPI; AID 624370; inhibition, % at 4.98 µM; CHO cells, NOD2-RIPK2 BLA complementation, CCF4 FRET; 1,200 compounds, 70% hits;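 active = mean inhibition across replicates above a set limit taken from the earlier primary screen, cut at about 21% in these data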;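 note: 0% = DMSO-only wells and the high end = clavulanate BLA-blocked wells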
BLA counter-2: counter-screen for NOD2-RIPK2 interaction inhibitors: BLA reporter | CHO BLA reporter, CCF4 FRET ratio, counterscreen | inhibition, % at 4.98 µM | shares compounds with NOD2 RIPK2 PPI | 1,200 compounds, 57% hits;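 active = mean inhibition above the low-control mean inhibition plus three low-control SD, cut at about 11% in these data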;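 note: 0% = DMSO only wells and 100% = clavulanate high control wells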
* marks the source's active call; other numbers are inactive results; ? = inconclusive; · = not tested or not shown. Shown are actives, neighbours in structure and some others; about 2% of the full set was active somewhere.

SMILES	TLR9-MyD88 inh	TLR4 MyD88 comp	Exocytosis inh	B2AR ag	NOD2 RIPK2 PPI	ABHD5-PLIN5 inh	TLR9-MyD88 cf	BLA counter-1	TLR9 CHO cytotox	NOD2-RIPK2 conf	BLA counter-2	others
CCc1cccc2cc3c(N)c(C(=O)Nc4ccc(S(=O)(=O)N5CCCC5)cc4)sc3nc12	30*	8	-5	-157	33*	-9	20	21	29*	42*	51*
Fc1ccc(Br)cc1C1C=C(c2ccc(Br)s2)Nc2ncnn21 (configuration not stated)	10	-4	1	23	-2	3	·	·	·	·	·
O=C(c1ccc(CS(=O)Cc2cccc(Cl)c2)o1)N1CCN(c2ccc(F)cc2)CC1 (configuration not stated)	3	·	0	·	3	9	·	·	·	·	·
Nc1c(Cl)cc(-c2[nH]c3cc(C(=O)NCCO)ccc3c(=O)c2O)cc1Cl	21*	·	10	-3	28*	-7	11	18	5	35*	38*
COc1ccc(-c2cc3ccc(O)cc3oc2=O)cc1OC	40*	·	-1	2	52*	-4	28*	36	2	56*	60*
CC(=O)Nc1cccc(C(=O)/C=C/c2ccc(N(C)C)cc2)c1	44*	4	23	3	57*	13	24*	28	0	51*	58*
CCOC(=O)C1CCN(S(=O)(=O)c2c(Cl)ccc3nonc23)CC1	43*	·	7	79*	82*	15	39*	19	81*	78*	15*
CCOC(=O)C(=O)N1CCC(Cc2ccccc2)CC1	-13	-10	-2	4	8	-2	·	·	·	·	·
COc1cccc(OC)c1C(=O)OCc1c(-c2ccccc2)ncc2ccccc12	-4	·	-3	8	0	0	·	·	·	·	·
O=C(CCCc1ccccc1)Nc1ccnn1C1CCN(Cc2ccc(Cl)cc2)CC1	7	·	3	-7	8	3	·	·	·	·	·
Cc1ccc(Nc2nc(N)nc(CCl)n2)cc1	·	·	51	9	1	9	·	·	·	·	·
CC(C)NC(=O)C1(C)CCN1Cc1cccc(C#N)c1 (configuration not stated)	·	·	-3	·	0	0	·	·	·	·	·
Cc1ccc(CS(=O)(=O)c2ncc(Cl)c(C(=O)Nc3ccc(OC(F)F)cc3)n2)cc1	36*	·	35	27	94*	57*	24*	15	95*	80*	21*	ABHD5-PLIN5 conf=90*;HNF4 counter=89*
COc1ccc2ccccc2c1/C=N/NC(=O)c1sc(N)c(C#N)c1C	21*	-4	9	9	22*	0	8	0	5	3	5
CCC(C)Sc1ccc(-c2nc3cnccn3c2NC2CCCCC2)cc1 (configuration not stated)	35*	·	1	-7	27*	-7	46*	48	3	65*	72*
O=c1c2ccccc2sn1-c1ccc(S(=O)(=O)N2CCCC2)cc1	-3	-10	3	-6	2	-28	·	·	·	·	·
COC(=O)c1ccc(C23CC4(C2)[C@H](CN(Cc2ccc(C(F)(F)F)cc2)[C@@H]4c2ccccc2)C3c2ccccc2)cc1 (some centres not stated)	1	·	22	2	-3	-4	·	·	·	·	·
N#C/C(=C/c1ccc(N2CCCCCC2)o1)c1ccc(Cl)cc1	24*	21	84*	-918	39*	78*	9	9	84*	28*	14*	ABHD5-PLIN5 conf=82*;HNF4 counter=111*
CC(C)N1C(=O)NC2NC(=O)N(C(C)C)C21 (configuration not stated)	·	·	2	·	-1	0	·	·	·	·	·
COc1ccc(NC(=O)/C(Cl)=C(/Cl)S(=O)(=O)Cc2ccccc2)cn1	28*	10	100*	37	56*	49*	21*	20	99*	68*	23*
Oc1ccc(/C=N/Nc2ccnc3cc(Cl)ccc23)cc1O	1	·	11	10	4	3	·	·	·	·	·
CCS(=O)(=O)c1ncc(Cl)c(C(=O)Nc2ccc(C)cc2)n1	45*	·	-21	0	61*	48*	42*	36	95*	65*	38*	ABHD5-PLIN5 conf=72*;HNF4 counter=78*
COc1cc2nc(Nc3ccc(C)c(C)c3)nc(N)c2cc1OC	3	·	?	22	3	10	·	·	·	·	·
CC(C)c1cc(Cn2c3ccccc3c(=O)n2C(C)Cn2cc(COc3ccccc3)nn2)on1 (configuration not stated)	·	·	1	·	-9	8	·	·	·	·	·
CC(C)(C)OC(=O)NCCCC[C@@H](C(=O)N1CCN(C(=O)OC(C)(C)C)CC1)n1cc(CCC(=O)O)nn1	1	-8	-3	2	9	-1	·	·	·	·	·
C[C@@H]1Cc2[nH][nH]c(=O)c2[C@H](C)O1	·	·	2	·	-4	5	·	·	·	·	·
CC(=O)Nc1ccc(NC(=O)c2nc(S(=O)(=O)Cc3ccccc3)ncc2Cl)cc1	34*	·	?	14	51*	58*	36*	30	95*	50*	34*	ABHD5-PLIN5 conf=81*;HNF4 counter=94*
O=c1c2c([N+](=O)[O-])cc([N+](=O)[O-])cc2sn1Cc1ccccc1	32*	·	-20	-1	26*	2	20	5	95*	12	9
CCCNC(=O)C1(C)CCN(Cc2ccc(C(=O)OCC)cc2)C1 (configuration not stated)	·	·	-4	·	-9	-4	·	·	·	·	·
O=C1/C(=C\c2ccc(-c3ccccc3[N+](=O)[O-])o2)C(c2ccccc2)=NN1c1ccccc1	-11	-16	0	2	0	-11	·	·	·	·	·

Bioassay records from PubChem.
